FMDV antiviral – High Throughput Screening for Foot and Mouth Disease Virus Antivirals | hit rate 1.2% among 410,000 | FMDV antiviral cell-based qHTS | Potency, µM (series often up to 57.9 µM), usual class: inhibitors | AID 1159524, 2015; calls by dose curve; tested in HEK293T cells; also: read-out not given here; nearly all actives have a fitted effect of over 45% in size
HCMV antiviral – qHTS Assay for inhibitors of the human cytomegalovirus (HCMV); HFF cells, HCMV-luciferase reporter, 72 h; hits give low values; activity change, negative = inhibition, % at 57.5 µM; hit rate 4.5% among 410,000; AID 1259415, 2018; in the data active = activity change below about -60%; inconclusive = no clear call, values can overlap the other calls; inactive = above about -39%
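Compounds were evaluated in HFFs infected with an HCMV luciferase reporter virus (MOI 1 PFU/cell). Luciferase in lysates collected 72 h post infection served as the replication measure.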
Vaccinia mCherry – qHTS for Stage-Specific Inhibitors of Vaccinia Orthopoxvirus: mCherry Reporter Primary qHTS | hit rate 0.63% among 310,000 | Vaccinia virus mCherry reporter infection, fluorescence | Potency, µM (highest dose often 36.5 µM), hits mostly inhibitors; calls by dose curve; tested in A549 cells; also: nearly all actives have a fitted effect of over 35% in size
Vaccinia Venus – qHTS for Stage-Specific Inhibitors of Vaccinia Orthopoxvirus: Venus Reporter Primary qHTS; Vaccinia virus Venus reporter expression, fluorescence; Potency, µM (top dose mostly 36.5 µM), actives largely listed as inhibitors; hit rate 0.46% among 330,000; AID 720580, 2013; calls by dose curve; tested in A549 cells; also: nearly all actives have a fitted effect of over 30% in size
HCV inh – qHTS Assay for Inhibitors of Hepatitis C Virus (HCV); Huh7.5.1 HCVcc-Cre infection, luciferase reporter, 44 h; Potency, µM (highest dose often 41.8 µM), hits mostly inhibitors; hit rate 3.4% among 340,000; AID 651820, 2012; active = well fitted inhibition curve with a large enough effect; inconclusive = small, poorly fitted or top-dose-only effect, or another doubt; inactive = no such curve, though single readings can be large or run the other way
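After 44 h co-culture of compound, cells and HCVcc-Cre (~0.5 moi), substrate is added for 15 min at room temperature and luciferase measured over 15 sec. Cells were seeded at 1,000/well and pre-cultured 4 h.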
Large screens that a line does not name were inactive. A selection: hits, their analogues and other compounds. The true share with any hit is near 7.3%.

CC(=O)c1cccc(Nc2nc(-c3cccc([N+](=O)[O-])c3)cs2)c1	Vaccinia mCherry inconclusive, HCV inh 2.2µM
CCOc1ccccc1NC(=O)C1CCN(S(=O)(=O)c2c(C)noc2/C=C/c2ccc(C)cc2)CC1	Vaccinia mCherry inconclusive (no result: HCV inh)
Cc1ccc(C2CC2c2n[nH]c(=S)n2-c2ccc(C)cc2)cc1 (stereo unspecified)	HCV inh 25.1µM (no result: Vaccinia mCherry, Vaccinia Venus)
Cc1nn(Cc2c(Cl)cccc2Cl)c(C)c1NC(=O)c1sc2ccccc2c1Cl	HCMV antiviral -84.6, Vaccinia mCherry inconclusive, HCV inh inconclusive
CN(C)c1ccc(/C=C/c2ccnc3ccccc23)c(N)c1	none (no result: FMDV antiviral, HCMV antiviral, HCV inh)
CCN(CC)CCN(C(=O)CCS(=O)(=O)c1ccccc1)c1nc2cc(C)cc(C)c2s1	FMDV antiviral inconclusive
CC(C)Cc1nc(N2CCN(C(=O)c3ccco3)CC2)c(C#N)c2c1CCC2	FMDV antiviral 25.1µM, HCV inh inconclusive
CC1=C([N+](=O)[O-])C(c2cccc(Br)c2)C2=C(N1)c1ccccc1C2=O (stereo unspecified)	FMDV antiviral inconclusive, HCMV antiviral -89.7, HCV inh inconclusive (no result: Vaccinia mCherry, Vaccinia Venus)
COc1ccc(CCNC(=O)c2cc(C3CC3)nc3c2cnn3C(C)C)cc1OC	FMDV antiviral inconclusive, HCV inh inconclusive (no result: Vaccinia mCherry, Vaccinia Venus)
Cc1ccc(NS(=O)(=O)c2cc(Br)cnc2N)c(Cl)c1	none (no result: Vaccinia mCherry, Vaccinia Venus)
Cc1nc(N/N=C/c2ccc(O)cc2O)cc(N2CCOCC2)n1	HCMV antiviral inconclusive, Vaccinia mCherry 1.12µM, Vaccinia Venus inconclusive
Cc1ccc(-n2nc(C)c(NC(=O)CCl)c2C)cc1C	HCMV antiviral -102.9, Vaccinia mCherry inconclusive, Vaccinia Venus inconclusive, HCV inh 3.55µM
Cc1nn(C)c(C)c1NC(=O)COc1ccc(Cl)cc1	FMDV antiviral inconclusive, HCV inh 11.2µM (no result: Vaccinia mCherry, Vaccinia Venus)
CC(=O)N1CC(=O)N2[C@@H](CO)[C@H](c3ccc(Br)cc3)[C@@H]2C1	none (no result: FMDV antiviral, Vaccinia mCherry, Vaccinia Venus, HCV inh)
CN1CCN(C2=C(Cl)C(=O)N(CCc3ccccc3)C2=O)CC1	HCMV antiviral -68, HCV inh inconclusive (no result: Vaccinia mCherry, Vaccinia Venus)
CN(C)c1ccc(CCc2ccnc3ccccc23)cc1	none (no result: FMDV antiviral, HCMV antiviral, HCV inh)
CC(C)n1ncc2c(C(=O)N3CCN(Cc4ccc(Br)s4)CC3)cc(C3CC3)nc21	HCV inh 10µM (no result: Vaccinia mCherry, Vaccinia Venus)
Cc1nc(N/N=C/c2cccc(F)c2)cc(N2CCOCC2)n1	FMDV antiviral inconclusive, Vaccinia mCherry inconclusive, HCV inh inconclusive
Cc1ccc(OCC(O)Cn2c(=N)n(Cc3ccccc3)c3ccccc32)cc1 (stereo unspecified)	HCMV antiviral -74.2, Vaccinia mCherry 11.2µM, Vaccinia Venus 14.1µM, HCV inh inconclusive
Cc1nn(C)c(C)c1NC(=O)CCl	HCMV antiviral -69.7, Vaccinia mCherry inconclusive, Vaccinia Venus inconclusive
Cc1ccc(C)c(N2CCN(S(=O)(=O)c3ccc(F)c(C(=O)Nc4ccc(Cl)cc4Cl)c3)CC2)c1	none (no result: HCV inh)
COc1ccc(OC(=O)N2C/C(=C/c3ccccc3)C(=O)/C(=C\c3ccccc3)C2)cc1	FMDV antiviral 32µM, HCMV antiviral -97, HCV inh inconclusive
CCS(=O)(=O)Nc1c(C(=O)OC)[nH]c2ccccc12	none (no result: Vaccinia mCherry, Vaccinia Venus)
CCN(CC)CCN(C(=O)CCS(=O)(=O)c1ccccc1)c1nc2c(C)cc(C)cc2s1	HCMV antiviral inconclusive, Vaccinia mCherry 14µM, Vaccinia Venus inconclusive, HCV inh inconclusive
Cc1ccc(C(=O)Nc2sc3c(c2C(=O)O)CCCC3)o1	HCMV antiviral -62, HCV inh inconclusive (no result: Vaccinia mCherry, Vaccinia Venus)
C=C1C[C@H]2[C@@H]3CCc4cc(OC)ccc4[C@H]3CC[C@]12C	HCMV antiviral -69.4
CC(Cl)C(=O)NC(=O)NC12CC3CC(CC(C3)C1)C2 (stereo unspecified)	none
Cc1nc(C)c(C(=O)NCc2nc(-c3cccc(NC(=O)c4ccccn4)c3)oc2C)s1	Vaccinia mCherry inconclusive (no result: HCMV antiviral, HCV inh)
COc1ccc([N+](=O)[O-])cc1NC(=S)NC(NC(=O)Cc1ccc(OC)c(OC)c1)C(Cl)(Cl)Cl (stereo unspecified)	HCV inh 7.94µM (no result: Vaccinia mCherry, Vaccinia Venus)
Cc1nn(C)c(C)c1NC(=O)CC12CC3CC(CC(C3)C1)C2	none
Cc1cc(C(=O)CSc2nc(N)cc(=O)[nH]2)ccc1F	none (no result: Vaccinia mCherry, Vaccinia Venus)
COc1ccc([N+](=O)[O-])cc1NC(=S)NC(NC(C)=O)C(Cl)(Cl)Cl (stereo unspecified)	HCV inh inconclusive (no result: Vaccinia mCherry, Vaccinia Venus)
Cc1ccc(N2C(=O)C(CC(=O)Nc3ccc(F)cc3)N(CCC3=CCCCC3)C2=O)cc1 (stereo unspecified)	none (no result: HCV inh)
COc1ccc(CC(=O)Nc2sc3c(c2C(=O)Nc2c(C)cccc2C)CCCCC3)cc1	HCMV antiviral -70, Vaccinia mCherry inconclusive, Vaccinia Venus inconclusive (no result: HCV inh)

Screening results as filed in PubChem BioAssay.
